Here are results for six molecules from PubChem BioAssay (NCATS).

Inconclusive results are not listed. Unmarked numbers belong to inactive results. The source made the active and inactive calls. Calls come from the whole dose curve; as a rule, active = well fitted inhibition curve with a large enough effect; inconclusive = small, poorly fitted or top-dose-only effect; inactive = flat fitted curve, though single readings scatter.

The test system of one experiment is CRL-7250. As to the kind of experiment: Cytotoxic Profiling of Annotated Libraries Using Quantitative High-Throughput Screening (AID 1296008). For max response: % is set by controls: 0 for no effect and ±100 for the full control effect. Note: potency is the fitted concentration of half-maximal effect. Conditions: Five cell lines viability, CellTiter-Glo ATP luminescence, 48-72 h; max response: stronger effect = lower value. An outline of the steps: (§1)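 Cytotoxicity was measured as CellTiter-Glo ATP luminescence, read after 10 min at room temperature. Compound treatment of the cells lasted 48 or 72 hr at 37 degrees Celsius in a qHTS format.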
For orientation: In ATP-based viability assays light output follows the ATP content of the culture.

Another experiment deals with HEK293. The experiment is described as above. Conditions: Five cell lines viability, CellTiter-Glo ATP luminescence, 48-72 h; max response: stronger effect = lower value. An outline of the steps: as §1
Experiment [1] has as its system HaCat. Described as above. Conditions: Five cell lines viability, CellTiter-Glo ATP luminescence, 48-72 h; max response: stronger effect = lower value. An outline of the steps: as §1
In the next experiment the test system is KB-3-1. Described as above. Conditions: Five cell lines viability, CellTiter-Glo ATP luminescence, 48-72 h; max response: stronger effect = lower value. An outline of the steps: as §1
Another experiment concerns NIH3T3. The description is as above. Conditions: Five cell lines viability, CellTiter-Glo ATP luminescence, 48-72 h; max response: stronger effect = lower value. In outline:
as §1

Experiment [2] relates to HACAT. As to the kind of experiment: qHTS assay to identify novel small-molecules to repurpose for Merkel cell carcinoma treatment (AID 1296009). Conditions: MCC and control cell lines, CellTiter-Glo viability, 72 h; series mostly up to 44.8 µM. In outline:
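Cell viability measured by CellTiter-Glo following 72 hr compound treatment at 37 degree celsius, with NPC and MIPE libraries tested in 8- and 11-point concentration series.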
A general note: In qHTS, concentration-response curves come from the screen itself.
Note: nearly all actives have a fitted effect of over 60% in size.

As for `CC1CC(O)/C=C/C(O)C(O)CC(=O)Cc2c(Cl)c(O)cc(O)c2C(=O)O1` (stereo unspecified), the max response was 2.61% with CRL-7250, 0.716% in the experiment on HEK293, -4.28% in the experiment with HaCat [1] and -18.1% with NIH3T3. Further, the molecule was called inactive with KB-3-1.

Regarding `O=[N+]([O-])c1cn2c(n1)OCC(OCc1ccc(OC(F)(F)F)cc1)C2` (stereo unspecified), the max response in the experiment with CRL-7250 is -10.3%; with HEK293 it was -14.5%; in the experiment on HaCat [1] it was -6.12%; in the experiment with KB-3-1, -10.4%; in the experiment on NIH3T3 it was 0.653%.

Consider `CC(Nc1ncnc2nc[nH]c12)c1cc2cccc(Cl)c2c(=O)n1-c1ccccc1` (stereo unspecified), for which the results for the max response in the experiment on CRL-7250 and in the experiment with KB-3-1 were -7.8% and -11.3%, respectively. The Potency with HEK293 was 18.4 µM (active); in the experiment with HaCat [1], 20.6 µM (active); in the experiment with NIH3T3 it was 13 µM (active).

With `C[C@@H]1O[C@@H](O[C@H]2[C@@H]3C=CO[C@@H](O[C@@H]4O[C@H](CO)[C@@H](O)[C@H](O)[C@H]4O)[C@@H]3[C@@]3(CO)O[C@@H]23)[C@H](OC(=O)/C=C/c2ccccc2)[C@H](O)[C@H]1O`, the max response is -0.445% in the experiment on CRL-7250, -1.51% with HEK293 and -1.15% in the experiment with NIH3T3. In addition, the outcome in the experiment with HaCat [1] and in the experiment with KB-3-1 was inactive. Moreover, the Potency result in the experiment with HACAT [2] is “inactive”.

`CN[C@@H]1[C@H](O[C@H]2[C@H](O[C@@H]3[C@@H](O)[C@H](O)[C@@H](N=C(N)N)[C@H](O)[C@H]3N=C(N)N)O[C@@H](C)[C@]2(O)C=O)O[C@@H](CO)[C@H](O)[C@H]1O`: the max response in the experiment with CRL-7250 was 2.94%; in the experiment on HEK293, 4.73%; with HaCat [1], -17.2%; in the experiment with NIH3T3, -1.39%. Also, the molecule was called inactive in the experiment with KB-3-1.

As to `CC(C)(O)/C=C/C1=CC(=O)[C@@](C)(O)C[C@H]1O`, the max response in the experiment on CRL-7250 is -5.51%; in the experiment on HEK293, -6.16%; in the experiment on HaCat [1] it was 4.28%; in the experiment with KB-3-1 it was 7.85%; in the experiment with NIH3T3, -2.07%.
